Tested on: THRa homodimer (NR concentration 90 nM)
Assay: PBM binding z-score (relative to random genomic background probes); higher = stronger binding; sequences stand for … in GC…GCGATTGACAGCGTAGAATGAAGG
Procedure, shortened: (§1)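 Each nuclear receptor dimer, without ligand, was incubated for 1 h on custom Agilent 4×180K protein-binding microarrays. Binding was detected with antibodies against each partner (one per run), and scanned fluorescence was regression-normalized. The binding z-scores are referenced to random human genomic background probes.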

Which PBM binding z-score does the source give for TCGAGTAGGCTAGGGGCATTCAGAATGGCGTCGA here?
Its PBM binding z-score is -0.929.

Which PBM binding z-score does the source give for TCATATAGGTAAATGCTAGGTAAAAGTCCGATCT here?
Its PBM binding z-score is 0.258.

Which PBM binding z-score does the source give for CGAACTAGGACATTGACAGGACAGTGAATAGTAA here?
Its PBM binding z-score is 0.623.

TGGCCTAGGTCATTGGGCCAGTATAGTACGCATC was tested. Which PBM binding z-score did it give?
The PBM binding z-score was 0.295.

How did the PBM binding z-score turn out when CGAACGAGGGCATGGGTTGATAGCAAATGCCGAT was run?
Its PBM binding z-score is 0.384.

How did the PBM binding z-score turn out when TAGCTTAGGTCATGCGGGCCAGTATAGTGTCGGC was run?
Its PBM binding z-score is 2.34.

Which PBM binding z-score does the source give for CCTATTAGTTAACCATAAGGGCAACCGAAGCTCG here?
The PBM binding z-score was 1.31.

For CCGACTGGGGCAGGGTTACCATAACGCACAGCCA, which PBM binding z-score is on record?
The PBM binding z-score was -0.0778.

GCTAGGAGGCCATTTGGGTCACTCAATGACGGGC was tested. Which PBM binding z-score did it give?
Its PBM binding z-score is 0.78.

For TCATATAGGTAAACGCTAGGTGAAAGTCCGATCT, which PBM binding z-score is on record?
Its PBM binding z-score is 0.385.

How did the PBM binding z-score turn out when TCTTGTAGATAAGCAGGTTAAGAAAGCTGGCCAA was run?
Its PBM binding z-score is -0.622.

For CAAACTAGGTCACCTGAAGGTCAAAGTCCGCATG, which PBM binding z-score is on record?
Its PBM binding z-score is 2.96.

How did the PBM binding z-score turn out when CGAACTAGGTCATGGACAGGACAGTGAATAGTAA was run?
Its PBM binding z-score is 0.909.

With CCTACCGGGCCATCAGGTCATTGATATCAACGTT as the sequence, how does the PBM binding z-score read?
Its PBM binding z-score is 3.37.

With AGTCAAAGTTCATCTAAGTAACGTAAGATATGCT as the sequence, how does the PBM binding z-score read?
The PBM binding z-score was -0.213.

With TCTTGTAGATCAAGCAGGTTAATAAAGCCTGAGT as the sequence, how does the PBM binding z-score read?
Its PBM binding z-score is -0.531.

CAAACTAGGTCACGAAAGTTCAAAGTCGAATGAC was tested. Which PBM binding z-score did it give?
The PBM binding z-score was 1.46.

Tested on: VDR homodimer (NR concentration 270 nM)
Assay: as above
Procedure, shortened: as §1

With CGTCCTAGGTCAAAGGTCAGTGAAGAGATGACGG as the sequence, how does the PBM binding z-score read?
Its PBM binding z-score is 1.24.

With TCTATTAGTCGAAGGGCAACCGACGAGTCCGTTT as the sequence, how does the PBM binding z-score read?
The PBM binding z-score was 1.35.

TGAATGAGGTTAAAGATCGGGGAACGTGGCGTCG was tested. Which PBM binding z-score did it give?
Its PBM binding z-score is 0.818.

Which PBM binding z-score does the source give for CGTCAAAGTTGAAGGTAACGTAACAGAAAGCAGC here?
Its PBM binding z-score is -0.0561.

With TCAAGCAGGCCAGAGGGTCACTCAAGAGGTACGG as the sequence, how does the PBM binding z-score read?
The PBM binding z-score was 0.557.

GCTAGTTGGTCAGTAAAAGGTCACACCCCGGTCG was tested. Which PBM binding z-score did it give?
The PBM binding z-score was 1.43.

For ATCGAAAGGTCGGCGAGGTGAGTATACACCGTTT, which PBM binding z-score is on record?
The PBM binding z-score was 0.535.

How did the PBM binding z-score turn out when TCTAGCAGGCCCGAGGGTCACTCAAGAGGTACGG was run?
Its PBM binding z-score is 0.268.

With ACTATTAGCTGAGACGAGGGCAACCGATAGGTTG as the sequence, how does the PBM binding z-score read?
The PBM binding z-score was 0.999.

TAGCCTAGGTCGTGCGGGCCAGTATAGTGTCGGC was tested. Which PBM binding z-score did it give?
The PBM binding z-score was -0.502.

TCTTGTAGACCAATAGAGGTTAAGAAAGTGCGCT was tested. Which PBM binding z-score did it give?
Its PBM binding z-score is 0.345.

Which PBM binding z-score does the source give for TCCAGTAGGTTAGGGGCATTCAGAATGGCGTCGA here?
The PBM binding z-score was 0.877.

For ATACCAAGGTGATCTTGAGGTCGTTGATACTAAC, which PBM binding z-score is on record?
Its PBM binding z-score is 3.21.

Which PBM binding z-score does the source give for ACTATTAGTTGAGACGTGGGCAACCGATAGGTTG here?
The PBM binding z-score was -0.369.

For CCTACTGGGCCAAAAAGGTCATTGAGGCCGATAA, which PBM binding z-score is on record?
Its PBM binding z-score is 3.39.

Which PBM binding z-score does the source give for CGTCCAAGGTCATAGGAGGTCAGCGAAGACAGAT here?
The PBM binding z-score was 4.37.

How did the PBM binding z-score turn out when GCATATAGGTAATGCAAGGTGAAAGTCCGATTGT was run?
The PBM binding z-score was -0.0965.

How did the PBM binding z-score turn out when TCTAGCAGGCCAGAGGGTCATTCAAGAGGTACGG was run?
The PBM binding z-score was 1.28.

Which PBM binding z-score does the source give for AGAATGAGGTTACCAAAGATCAGCGAAACGCTTG here?
Its PBM binding z-score is 0.187.

For TCTATTAGTTGATTAGGGCAGCCGAAACAGCGGA, which PBM binding z-score is on record?
The PBM binding z-score was 0.654.

Which PBM binding z-score does the source give for ACTATTAGTTGAGAAGAGGGCAACCGATAGGTTG here?
The PBM binding z-score was 0.263.

Which PBM binding z-score does the source give for ACTAGCAGGCCAAGTTTGGGTCACTTAAACAAAG here?
The PBM binding z-score was 0.22.

With TCGAGTAGGCTAGGGGCATTCAGAATGGCGTCGA as the sequence, how does the PBM binding z-score read?
The PBM binding z-score was -0.279.

With TCATATAGGTAAATGCTAGGTAAAAGTCCGATCT as the sequence, how does the PBM binding z-score read?
The PBM binding z-score was 0.409.

For CGAACTAGGACATTGACAGGACAGTGAATAGTAA, which PBM binding z-score is on record?
The PBM binding z-score was 0.546.

Which PBM binding z-score does the source give for TGGCCTAGGTCATTGGGCCAGTATAGTACGCATC here?
Its PBM binding z-score is 0.451.

With CGAACGAGGGCATGGGTTGATAGCAAATGCCGAT as the sequence, how does the PBM binding z-score read?
The PBM binding z-score was 1.72.

TAGCTTAGGTCATGCGGGCCAGTATAGTGTCGGC was tested. Which PBM binding z-score did it give?
Its PBM binding z-score is 0.954.

With CCTATTAGTTAACCATAAGGGCAACCGAAGCTCG as the sequence, how does the PBM binding z-score read?
The PBM binding z-score was 0.663.

CCGACTGGGGCAGGGTTACCATAACGCACAGCCA was tested. Which PBM binding z-score did it give?
Its PBM binding z-score is -0.615.

How did the PBM binding z-score turn out when GCTAGGAGGCCATTTGGGTCACTCAATGACGGGC was run?
Its PBM binding z-score is 1.29.

For TCATATAGGTAAACGCTAGGTGAAAGTCCGATCT, which PBM binding z-score is on record?
The PBM binding z-score was 0.251.

With TCTTGTAGATAAGCAGGTTAAGAAAGCTGGCCAA as the sequence, how does the PBM binding z-score read?
Its PBM binding z-score is -0.0851.

Which PBM binding z-score does the source give for CAAACTAGGTCACCTGAAGGTCAAAGTCCGCATG here?
Its PBM binding z-score is 3.86.

For CGAACTAGGTCATGGACAGGACAGTGAATAGTAA, which PBM binding z-score is on record?
Its PBM binding z-score is 0.49.

CCTACCGGGCCATCAGGTCATTGATATCAACGTT was tested. Which PBM binding z-score did it give?
Its PBM binding z-score is 1.78.

For AGTCAAAGTTCATCTAAGTAACGTAAGATATGCT, which PBM binding z-score is on record?
Its PBM binding z-score is 4.88.

With TCTTGTAGATCAAGCAGGTTAATAAAGCCTGAGT as the sequence, how does the PBM binding z-score read?
Its PBM binding z-score is 0.0475.

For CAAACTAGGTCACGAAAGTTCAAAGTCGAATGAC, which PBM binding z-score is on record?
Its PBM binding z-score is 4.82.

Source: the supplement of paper PMC6555819
